# Measurements as given in ChEMBL document CHEMBL3988442, “University of Dundee, Small-Polar-MMV Screening Library” (2021).
# About 13,000 (27%) of roughly 48,000 compounds showed an effect of 50% or more. This is one part of the list.
# Test system: Wolbachia pipientis
# Assay: Anti-Wolbachia Cell-Based Screen
# Assay type: functional
# Set-up: scale not given: in the data most compounds retested in dose-response had high values
# Details: 5 µM
row,Structure (SMILES),Percent Effect
1,Cc1cc(C(=O)N2CCCC3(C=Cc4ccccc4O3)CC2)cc(=O)[nH]1 (stereo not given),7.842%
2,CC(C)CC(N)C1=N/C(=C2\N=CN=N2)NO1 (stereo not given),-1.816%
3,Cc1nc(NC(=O)c2c(-n3cnnn3)sc3c2CCCC3)sc1C,119.6%
4,COc1ccccc1NCC(=O)NCc1ccc(-c2ccn[nH]2)cc1,-17.15%
5,CSc1nc2cc(C)n(CC(=O)Nc3nccs3)c2c(=O)n1CC(C)C,-4.494%
6,Cn1cnc2c1C(C(=O)N1CCCO1)N(C(=O)c1ccccc1)CC2 (stereo not given),-3.517%
7,O=S(=O)(NCCn1ccc(-c2ccccn2)n1)C1CC1,-6.765%
8,Cc1ccc(C(=O)N2CC[C@H]3O[C@@H](c4noc(C)n4)C[C@H]3C2)o1,6.095%
9,CN(C)CCn1ccnc1C1CCCN(c2nccc3ccccc23)C1 (stereo not given),-1.132%
10,Cc1cc(C)n(CC2CCCN2C(=O)c2ccc3c(c2)OCO3)n1 (stereo not given),14.69%
11,CN1[C@@H](c2ccccc2)[C@@H](C(=O)NCc2ccccn2)C[C@@]1(C)C(=O)O,4.83%
12,O=C(NCc1ccc(-c2ccn[nH]2)cc1)N1CCC(N2CCCC2)C1 (stereo not given),1.692%
13,CC(C)c1noc(CN(C)C(=O)c2ncn[nH]2)n1,4.654%
14,Cc1nc(N2CCN(C(=O)c3cccnc3)CC2)cc(-n2cccc2)n1,13.16%
15,CCc1cc(CNC(=O)Nc2cc(F)cc(N3CCCC3)c2)on1,-27.71%
16,CC(Cn1cccn1)NS(=O)(=O)Cc1ccc(F)cc1 (stereo not given),0.5755%
17,CC(NC(=O)N1CCc2ccccc21)c1nncn1C (stereo not given),-4.094%
18,O=C(NCC1CC1)c1cc(Cl)c2c(c1)OCCCO2,-14.68%
19,CN(CCc1ccccn1)C(=O)Nc1cc(C(F)(F)F)c[nH]c1=O,14.36%
20,CC(NC(=O)NCC1(c2ccc(Cl)cc2)CC1)c1nncn1C (stereo not given),123.5%
21,CN(C)C(=O)Cc1nc(CN2CCCC2Cn2cccn2)cs1 (stereo not given),-60.87%
22,CCc1nc(CCn2cc(-c3nccn3C)nn2)no1,-10.63%
23,Cn1ccc(C(=O)N2CCOC(c3ccccc3)C2)cc1=O (stereo not given),-8.227%
24,Cn1cnc2c1C(COCC1CC1)CN(C(=O)Cc1ccsc1)C2.O=C(O)C(F)(F)F (stereo not given),12.67%
25,CCc1cc(NC(=O)C2CCCN(C(=O)NCC(C)C)C2)[nH]n1 (stereo not given),96.52%
26,CC1CN(C2CCN(Cc3nccn3CC(F)(F)F)CC2)CCO1 (stereo not given),-6.653%
27,COCCC(C)NCc1ccccc1-n1ccnc1 (stereo not given),-12.2%
28,Cl.c1cc(CNCc2ccc3c(c2)CCO3)cc(N2CCOCC2)n1,-6.468%

row,Structure (SMILES),Percent Effect
1,CCN(Cc1cccc(-c2ccncc2)c1)S(N)(=O)=O,-1.235%
2,CCCN(C)c1ccc(C(=O)NCc2ccnc(C)n2)cc1,14.15%
3,Cn1cnc2c1C(COCC1CCOCC1)CN(C(=O)c1ccco1)C2.O=C(O)C(F)(F)F (stereo not given),-6.702%
4,CCOCc1nc2c(c(NCCNC(C)=O)n1)CCN(C(C)=O)CC2,14.8%
5,COC(=O)N1CCC(NC(=O)CC(C)CCc2ccccc2)CC1 (stereo not given),12.69%
6,CNC(=O)C1CN(c2ccnc(C)n2)CCN(C2CCOCC2)C1 (stereo not given),102.7%
7,CN(Cc1ccsc1)C(=O)c1cccc(F)c1,7.751%
8,O=S(=O)(N1CCCCC1)N1CCC(Oc2cnccn2)CC1,106.7%
9,Brc1ccc(CNCc2nnc3n2CCCCC3)s1.Cl,-9.966%
10,COc1cccc(N2CCN(CCC(=O)NC3CCCCC3)CC2)c1,105.3%
11,COc1ccc(C2=C(C)C(N3CCc4ccccc43)=NS2(=O)=O)cc1,41.03%
12,Cc1ccc(-n2nnc(C(=O)NCC3(CO)CC3)c2C2CC2)cc1,112.7%
13,Cc1cccc(CN2CCN(Cc3ccccc3)CC(O)C2)n1 (stereo not given),-8.122%
14,Cc1nc2c(c(=O)[nH]1)CN(Cc1ccc3c(c1)CCCN3C)CC2,56.56%
15,Cc1nc(CN2CCCn3c(nc(Cn4ccnc4)cc3=O)C2)cs1,17.01%
16,Cn1cc(C2CC(=O)NC23CCN(C(=O)NC2CC2)CC3)cn1 (stereo not given),102%
17,Cc1ccc(F)c2c1N(C(=O)c1cn(CC(=O)N(C)C)nn1)CCC2,115.7%
18,COc1ccc(C(=O)N(C)Cc2nnc3ccccn23)c(OC)c1,-6.181%
19,Cc1ccccc1CN(CC(=O)O)C(=O)COCC1CC1,-13.15%
20,COc1cc(CN2CC[C@H](NC(C)=O)[C@@H](O)CC2)ccc1F,106.7%
21,CC(CNC(=O)c1cc(Cn2cnc3ccccc32)[nH]n1)N1CCCC1 (stereo not given),2.077%
22,CC(C)OCCCNC(=O)c1ccc(-c2ccco2)[nH]c1=O,-5.072%
23,Cc1ccc(C(=O)NCCCS(=O)(=O)c2ccccc2)c(=O)[nH]1,14.19%
24,Cc1ncc(-c2ccnc(N3CC[C@H](O)C3)n2)c(-c2cccnc2)n1,109%
25,Cn1c(SCc2noc(C(C)(C)C)n2)nnc1C1CCS(=O)(=O)C1 (stereo not given),11.73%
26,CNc1nc2c(s1)C(=O)CN(C(=O)NCCc1ccccc1)C2,90.96%
27,CCC1CN(CC(=O)NCC(C)C)CCO1 (stereo not given),14.46%
